Rango dissoc inh – inhibitors of RanGTP-induced Rango-importin beta complex dissociation; Biochemical FRET Rango-importin beta, RanGTP-induced dissociation; Potency, µM (titrated, usually from 46.1 µM); 0.071% of 340,000 active; calls by dose curve; also: nearly all actives have a fitted effect of over 45% in size
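Quantitative HTS using a FRET biosensor: 0.1 uM Rango, 0.25 uM importin beta, 0.6 uM Ran, 2 mM GTP, 0.2 uM RCC1 final, PBS with DTT, Tween-20 and BSA. Post-read taken 45 min after Ran addition.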
PKM2 act – activators of human pyruvate kinase M2; P14618; purified PKM2, Kinase-Glo ATP luminescence, activation; response scale: 0% is enzyme alone, no compound; Potency, µM (top dose mostly 57.5 µM), actives largely listed as activators; 0.34% of 260,000 active; also: nearly all actives have a fitted effect of over 55% in size
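hPK-M2, >95% pure; 0.1 mM ADP / 0.5 mM PEP final; imidazole pH7.2 buffer w/ 7 mM MgCl2, 50 mM KCl; 1 h RT; Kinase-Glo lum. Intermediate enzyme activity for dual inhibitor/activator qHTS.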
ELG1 DNA repair – ELG1-dependent DNA repair inhibition; HEK293T ELG1-luciferase reporter, luminescence, 16 h; DNA damage induced by 5-fluorouridine; 2.3% of 330,000 active; Potency, µM (doses to about 46.1 µM), hits mostly inhibitors; AID 504467; also: nearly all actives have a fitted effect of over 55% in size
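Reporter activity after DNA damage by 5-fluorouridine is monitored. Compound-treated cells incubate 16 hr at 37 °C, then ONE-Glo is added for 30 min before luminescence reading.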
Tb PFK block – blocks T. brucei phosphofructokinase | T. brucei PFK, ADP-Glo luminescence | Potency, µM (doses to about 57.5 µM), actives largely listed as inhibitors | 0.17% of 330,000 active; also: nearly all actives have a fitted effect of over 60% in size
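In TEA buffer at pH 8.0 with 5 mM MgCl2, enzyme (1.25 nM) converted F6P (0.5 mM) and ATP (0.1 mM) for 45 min at room temperature. ADP product was read by luciferase luminescence.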
Rango-impB inh – inhibitors of Rango-importin beta complex formation; Q14974; Rango CFP/YFP FRET sensor + importin beta, 45 min; Potency, µM (highest dose often 92.2 µM); 0.031% of 340,000 active; AID 540263; calls by dose curve; also: nearly all actives have a fitted effect of over 15% in size
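FRET biosensor (snurportin 1 IBB flanked by EYFP and cerulean), 50 nM, with compound 5 min, then 0.125 microM importin beta in PBS, 1 mM DTT, 0.02% Tween-20, 0.1% BSA. CFP/YFP ratio read after 45 min at room temperature; pre-read flags interference.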
Tb PGK inh – blocks T. brucei phosphoglycerate kinase | P07378 | PGK/GAPDH coupled, Kinase-Glo luminescence, 60 min | Potency, µM (series often up to 57.5 µM), most hits filed as inhibitors | 0.043% of 380,000 active | AID 602233; also: nearly all actives have a fitted effect of over 60% in size
Target sequence (P07378 whole entry, looked up): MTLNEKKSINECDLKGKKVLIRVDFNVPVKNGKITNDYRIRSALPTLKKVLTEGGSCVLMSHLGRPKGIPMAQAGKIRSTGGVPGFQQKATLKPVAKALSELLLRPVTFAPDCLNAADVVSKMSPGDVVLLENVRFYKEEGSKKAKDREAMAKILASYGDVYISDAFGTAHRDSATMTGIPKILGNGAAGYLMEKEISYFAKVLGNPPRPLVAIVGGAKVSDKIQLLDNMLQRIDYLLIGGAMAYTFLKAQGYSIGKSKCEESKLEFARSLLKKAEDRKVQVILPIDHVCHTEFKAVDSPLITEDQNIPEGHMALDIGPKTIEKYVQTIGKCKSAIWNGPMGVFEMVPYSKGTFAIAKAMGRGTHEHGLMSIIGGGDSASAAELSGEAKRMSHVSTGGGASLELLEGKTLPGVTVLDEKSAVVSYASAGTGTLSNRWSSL
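Recombinant glycosomal PGK reaction used 1,3-bisphosphoglycerate generated in-well by GAPDH (100nM final) in 100mM TEA pH 7.6, 5mM MgCl2, 0.01% Tween-20. After 60 minutes at room temperature, ATP was read by Kinase-Glo Plus luminescence end-point.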
Of the large screens only hits and unclear results are named; the others gave an inactive call. Hits are enriched below; roughly 2.4% of the tested compounds scored in any of these assays. Unless noted, calls follow the shape of the dose curve; as a rule, active = well fitted curve in the direction sought with a large enough effect; inconclusive = small, poorly fitted or top-dose-only effect, or another doubt; inactive = no such curve, though single readings can be large; an effect the other way counts as inactive or inconclusive.

COc1cc(Cl)ccc1OCc1cc(C(=O)N(C)CC2CCCCO2)no1 (stereo not drawn)	ELG1 DNA repair inconclusive
CC(C)(C)OC(=O)NCCCCCc1cn([C@@H](CO)C(=O)NCCCCCCCCCCC(=O)N2CCN(C(=O)OC(C)(C)C)CC2)nn1	ELG1 DNA repair 3.2µM (no result: PKM2 act)
O=C(c1ccc(Cl)c(S(=O)(=O)N2CCCCCC2)c1)N1CCN(c2ccccn2)CC1	ELG1 DNA repair 21µM
CS(=O)(=O)N(CC(=O)N1CCN(Cc2ccc3c(c2)OCO3)CC1)Cc1ccc(Cl)cc1	ELG1 DNA repair 12µM
COc1cc(-c2ccno2)ccc1S(=O)(=O)N1CCN(c2cc(C)ccc2C)CC1	none (no result: Rango dissoc inh, PKM2 act, ELG1 DNA repair, Tb PFK block, Rango-impB inh)
Cn1c(N)c(C(=O)COC(=O)c2ccc3c(c2)OCCO3)c(=O)n(C)c1=O	none
CCCCOCCCNC(=S)Nc1ccc(S(=O)(=O)N2CCOCC2)cc1	ELG1 DNA repair inconclusive
COC(=O)c1ccccc1S(=O)(=O)N(Cc1ccco1)Cc1cc2cc(OC)ccc2[nH]c1=O	ELG1 DNA repair 23.1µM, Tb PFK block inconclusive
Cc1ccccc1NC(=O)c1ccc(F)c(S(=O)(=O)N2CCN(c3ccccn3)CC2)c1	Rango dissoc inh inconclusive, ELG1 DNA repair 23µM
Cc1ccc(N(Cc2cc3ccccc3[nH]c2=O)C(=O)c2cccs2)cc1C	ELG1 DNA repair 23.1µM
Cn1c2cc(Br)sc2c2cnn(Cc3c(F)cccc3F)c(=O)c21	none (no result: Rango dissoc inh, PKM2 act, ELG1 DNA repair, Rango-impB inh, Tb PGK inh)
COc1ccc(C(=O)CCC(=O)N2CCN(c3ccc([N+](=O)[O-])cc3)CC2)cc1	none
CN(C)S(=O)(=O)c1ccc(C(=O)NCCN2C(=O)S/C(=C\c3cccnc3)C2=O)cc1	PKM2 act 15.8µM
CC(C)(C)OC(=O)CC[C@@H](C(=O)NCCCCCCCCCCC(=O)N1CCN(C(=O)OC(C)(C)C)CC1)n1cc(CCCCCNC(=O)OC(C)(C)C)nn1	none (no result: PKM2 act)
Cc1ccn2c(Nc3ccc4c(c3)OCCO4)c(-c3cccs3)nc2c1	none (no result: Rango dissoc inh, PKM2 act, ELG1 DNA repair, Tb PFK block, Rango-impB inh)
CCc1cc2c(cc3c(=O)n(CC(=O)NCCc4ccc(OC)cc4OC)nc(CC)n32)s1	none (no result: Rango dissoc inh, PKM2 act, ELG1 DNA repair, Tb PFK block, Rango-impB inh)
O=C(O)/C=C/c1ccc2c(-c3ccccc3)onc2c1	ELG1 DNA repair inconclusive, Rango-impB inh inconclusive
O=C(Nc1cccc(S(=O)(=O)N2CCCCC2)c1)c1cc(=O)[nH]c2ccccc12	ELG1 DNA repair 26µM (no result: PKM2 act)
COc1cc(OC)c(-c2nn3c(C4CCCCC4)nnc3s2)cc1OC	ELG1 DNA repair 21µM
O=C(O)CNS(=O)(=O)c1ccc2c(c1)C(=O)c1cc(S(=O)(=O)NCC(=O)O)ccc1-2	none
COc1ccc(NC2CCCN(C(=O)CCc3cn[nH]c3)C2)cc1 (stereo not drawn)	none
N=c1c(-c2nc3ccccc3[nH]2)cc(C(=O)c2ccco2)nn1-c1ccccc1	ELG1 DNA repair 16.4µM
COc1cccc(-c2nnc(SCC(=O)NC3CCS(=O)(=O)C3)n2C)c1 (stereo not drawn)	none (no result: PKM2 act)
O=C(c1ccc(=O)[nH]n1)N1CCN(S(=O)(=O)c2ccc3ccccc3c2)CC1	ELG1 DNA repair 16µM (no result: PKM2 act)
O=C(Nc1ccc(Cc2ccncc2)cc1)C1CCC(N2C(=O)C3C4C=CC(C5CC45)C3C2=O)CC1 (stereo not drawn)	ELG1 DNA repair 8.2µM
COc1ccc(CCNC(=O)c2ccc(CNS(=O)(=O)c3cccc(Cl)c3)cc2)cc1OC	ELG1 DNA repair 23.1µM
CCN(Cc1ccccc1)C(=O)c1nn(-c2ccc(OC)cc2)c(=O)c2c1c1ccccc1n2C	ELG1 DNA repair 18µM
CC[N+]1=C(C)C(C)(C)c2cc(C)ccc21	Rango dissoc inh inconclusive, ELG1 DNA repair 13µM, Rango-impB inh inconclusive
Cc1nn(C)cc1C(=O)Nc1cc(Oc2ccc(Cl)cc2)cc([N+](=O)[O-])c1	none
CCOc1ccccc1NC(=O)CSc1nc2cc(OC)c(OC)cc2c2nc(-c3ccccc3)nn12	none (no result: Rango dissoc inh, PKM2 act, ELG1 DNA repair, Tb PFK block, Rango-impB inh)
Cc1ccc2cc(CN(Cc3ccco3)C(=S)NCC3CCCO3)c(=O)[nH]c2c1 (stereo not drawn)	ELG1 DNA repair 21µM
Cc1cc(C)c2c(N)c(C(=O)c3ccccc3Cl)sc2n1	Rango dissoc inh inconclusive, Rango-impB inh inconclusive
COc1ccccc1CNC(=O)CCNS(=O)(=O)c1ccc2c(c1)CC(C)N2C(C)=O (stereo not drawn)	none
CC(C)Cc1ccc(C(C)C(=O)Nc2nccs2)cc1 (stereo not drawn)	none
Cc1ccc(C(=O)c2ccccc2C(=O)OCC(=O)N2CC(C)CC(C)C2)cc1 (stereo not drawn)	ELG1 DNA repair 18µM (no result: PKM2 act)
